# This excerpt belongs to a sample that is enriched for the strongest signals.
# How the values were obtained:
# Test in all cases: glycan array binding signal (z-score within array); higher = stronger binding
# [1] = tested on: Fuc(a1-2)Gal(b1-3)[Fuc(a1-4)]GlcNAc(b1-2)Man(a1-3)[Fuc(a1-2)Gal(b1-3)[Fuc(a1-4)]GlcNAc(b1-2)Man(a1-3)]Man(b1-4)GlcNAc(b1-4)GlcNAc; details: glycan notation: IUPAC condensed, linker removed; mutation: R125K
# Procedure, shortened: (§1)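 From the Consortium for Functional Glycomics database, 3228 arrays were curated, keeping only those whose protein sequence was available. Binding is given as a within-array Z-score averaged across arrays sharing a protein sequence and across linkers. Negative Z-scores can be read as non-binding.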
# [2] = tested on: Fuc(a1-2)Gal(b1-4)Fuc(a1-3)]GlcNAc(b1-2)Man(a1-3)[Fuc(a1-2)Gal(b1-4)[Fuc(a1-3)]GlcNAc(b1-2)Man(a1-6)]Man(b1-4)GlcNAc(b1-4)GlcNAc; details: glycan notation: IUPAC condensed, linker removed; mutation: R125K
# Procedure, shortened: as §1
# [3] = tested on: Fuc(a1-2)Gal(b1-4)GlcNAc(b1-2)Man; details: glycan notation: IUPAC condensed, linker removed
# Procedure, shortened: as §1
# [4] = tested on: Fuc(a1-2)Gal(b1-4)GlcNAc(b1-3)Gal(b1-4)GlcNAc(b1-3)Gal(b1-4)GlcNAc; details: glycan notation: IUPAC condensed, linker removed; mutation: R125K
# Procedure, shortened: as §1
# [5] = tested on: Fuc(a1-2)Gal(b1-4)GlcNAc(b1-3)Gal(b1-4)GlcNAc; details: glycan notation: IUPAC condensed, linker removed; mutation: R125K
# Procedure, shortened: as §1
# [6] = tested on: Fuc(a1-2)Gal(b1-4)GlcNAc(b1-3)[Fuc(a1-3)[Gal(b1-4)]GlcNAc(b1-6)]Gal(b1-4)Glc; details: glycan notation: IUPAC condensed, linker removed
# Procedure, shortened: as §1
# [7] = tested on: Fuc(a1-2)Gal(b1-4)GlcNAc(b1-6)GalNAc; details: glycan notation: IUPAC condensed, linker removed
# Procedure, shortened: as §1
# [8] = tested on: Fuc(a1-2)Gal(b1-4)GlcNAc; details: glycan notation: IUPAC condensed, linker removed
# Procedure, shortened: as §1
# [9] = tested on: Fuc(a1-2)Gal(b1-4)Glc6S; details: glycan notation: IUPAC condensed, linker removed
# Procedure, shortened: as §1
# [10] = tested on: Fuc(a1-2)Gal(b1-4)GlcNAc(b1-2)[Fuc(a1-2)Gal(b1-4)GlcNAc(b1-4)]Man(a1-3)[Fuc(a1-2)Gal(b1-4)GlcNAc(b1-2)Man(a1-6)]Man(b1-4)GlcNAc(b1-4)GlcNAc; details: glycan notation: IUPAC condensed, linker removed
# Procedure, shortened: as §1
# [11] = tested on: Fuc(a1-2)Gal(b1-3)[Fuc(a1-4)]GlcNAc(b1-2)Man(a1-6)[Fuc(a1-2)Gal(b1-3)[Fuc(a1-4)]GlcNAc(b1-2)Man(a1-3)]Man(b1-4)GlcNAc(b1-4)[Fuc(a1-6)]GlcNAc; details: glycan notation: IUPAC condensed, linker removed
# Procedure, shortened: as §1
# [12] = tested on: Fuc(a1-2)Gal(b1-3)[Fuc(a1-4)]GlcNAc; details: glycan notation: IUPAC condensed, linker removed
# Procedure, shortened: as §1
# [13] = tested on: Fuc(a1-2)Gal(b1-4)GlcNAc(b1-3)[Fuc(a1-2)Gal(b1-4)GlcNAc(b1-6)]GalNAc; details: glycan notation: IUPAC condensed, linker removed
# Procedure, shortened: as §1
# [14] = tested on: Fuc(a1-2)Gal(b1-3)GlcNAc(b1-3)[Neu5Ac(a2-6)Gal(b1-4)GlcNAc(b1-6)]Gal(b1-4)Glc; details: glycan notation: IUPAC condensed, linker removed
# Procedure, shortened: as §1
# [15] = tested on: Fuc(a1-2)Gal(b1-3)[Fuc(a1-4)]GlcNAc(b1-3)[Gal(b1-4)GlcNAc(b1-6)]Gal(b1-4)Glc; details: glycan notation: IUPAC condensed, linker removed
# Procedure, shortened: as §1
# [16] = tested on: Fuc(a1-2)Gal(b1-4)GlcNAc(b1-2)Man(a1-3)[Fuc(a1-2)Gal(b1-4)GlcNAc(b1-2)Man(a1-6)]Man(b1-4)GlcNAc(b1-4)GlcNAc; details: glycan notation: IUPAC condensed, linker removed
# Procedure, shortened: as §1
# [17] = tested on: Fuc(a1-2)Gal(b1-4)GlcNAc(b1-3)Gal(b1-4)GlcNAc(b1-2)Man(a1-3)[Fuc(a1-2)Gal(b1-4)GlcNAc(b1-3)Gal(b1-4)GlcNAc(b1-2)Man(a1-6)]Man(b1-4)GlcNAc(b1-4)GlcNAc; details: glycan notation: IUPAC condensed, linker removed
# Procedure, shortened: as §1
# [18] = tested on: Fuc(a1-2)Gal(b1-3)GlcNAc; details: glycan notation: IUPAC condensed, linker removed
# Procedure, shortened: as §1
# [19] = tested on: Fuc(a1-2)Gal(b1-3)[Fuc(a1-4)]GlcNAc(b1-2)Man(a1-3)[Fuc(a1-2)Gal(b1-3)[Fuc(a1-4)]GlcNAc(b1-2)Man(a1-6)]Man(b1-4)GlcNAc(b1-4)GlcNAc; details: glycan notation: IUPAC condensed, linker removed
# Procedure, shortened: as §1
# [20] = tested on: Fuc(a1-2)Gal(b1-4)GlcNAc(b1-3)GalNAc; details: glycan notation: IUPAC condensed, linker removed
# Procedure, shortened: as §1
# Chain of PILRb (Mus musculus), Q2YSF2 (Q2YSF2 entry or part of it): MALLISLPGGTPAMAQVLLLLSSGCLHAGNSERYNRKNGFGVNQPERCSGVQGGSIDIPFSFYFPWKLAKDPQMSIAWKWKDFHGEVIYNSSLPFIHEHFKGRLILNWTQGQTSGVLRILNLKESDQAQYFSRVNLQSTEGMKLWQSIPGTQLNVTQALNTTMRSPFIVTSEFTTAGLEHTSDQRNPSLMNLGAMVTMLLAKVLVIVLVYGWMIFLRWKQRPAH
# Chain of CHI3L1 (Homo sapiens), P36222 (P36222 whole entry): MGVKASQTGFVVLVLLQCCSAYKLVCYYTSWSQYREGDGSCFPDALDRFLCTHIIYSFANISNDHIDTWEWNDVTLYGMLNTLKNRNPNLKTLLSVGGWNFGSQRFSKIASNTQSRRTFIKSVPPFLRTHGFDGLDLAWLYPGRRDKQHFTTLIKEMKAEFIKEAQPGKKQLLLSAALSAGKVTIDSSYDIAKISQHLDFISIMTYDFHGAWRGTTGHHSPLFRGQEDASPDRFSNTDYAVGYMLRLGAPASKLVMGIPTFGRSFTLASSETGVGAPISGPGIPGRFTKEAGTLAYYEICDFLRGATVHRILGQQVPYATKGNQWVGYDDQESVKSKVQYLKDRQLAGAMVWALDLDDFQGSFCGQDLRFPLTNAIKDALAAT
# Chain of Regenerating Gene IV (Homo sapiens), Q9BYZ8 (Q9BYZ8 whole entry, looked up): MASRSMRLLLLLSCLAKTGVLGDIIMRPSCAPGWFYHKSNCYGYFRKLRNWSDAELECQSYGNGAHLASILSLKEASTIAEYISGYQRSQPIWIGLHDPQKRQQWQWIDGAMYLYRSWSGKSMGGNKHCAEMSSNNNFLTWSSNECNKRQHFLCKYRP
# Chain of Neurocan (Homo sapiens), O14594 (O14594 other isoform, or with tags, fused parts or gaps): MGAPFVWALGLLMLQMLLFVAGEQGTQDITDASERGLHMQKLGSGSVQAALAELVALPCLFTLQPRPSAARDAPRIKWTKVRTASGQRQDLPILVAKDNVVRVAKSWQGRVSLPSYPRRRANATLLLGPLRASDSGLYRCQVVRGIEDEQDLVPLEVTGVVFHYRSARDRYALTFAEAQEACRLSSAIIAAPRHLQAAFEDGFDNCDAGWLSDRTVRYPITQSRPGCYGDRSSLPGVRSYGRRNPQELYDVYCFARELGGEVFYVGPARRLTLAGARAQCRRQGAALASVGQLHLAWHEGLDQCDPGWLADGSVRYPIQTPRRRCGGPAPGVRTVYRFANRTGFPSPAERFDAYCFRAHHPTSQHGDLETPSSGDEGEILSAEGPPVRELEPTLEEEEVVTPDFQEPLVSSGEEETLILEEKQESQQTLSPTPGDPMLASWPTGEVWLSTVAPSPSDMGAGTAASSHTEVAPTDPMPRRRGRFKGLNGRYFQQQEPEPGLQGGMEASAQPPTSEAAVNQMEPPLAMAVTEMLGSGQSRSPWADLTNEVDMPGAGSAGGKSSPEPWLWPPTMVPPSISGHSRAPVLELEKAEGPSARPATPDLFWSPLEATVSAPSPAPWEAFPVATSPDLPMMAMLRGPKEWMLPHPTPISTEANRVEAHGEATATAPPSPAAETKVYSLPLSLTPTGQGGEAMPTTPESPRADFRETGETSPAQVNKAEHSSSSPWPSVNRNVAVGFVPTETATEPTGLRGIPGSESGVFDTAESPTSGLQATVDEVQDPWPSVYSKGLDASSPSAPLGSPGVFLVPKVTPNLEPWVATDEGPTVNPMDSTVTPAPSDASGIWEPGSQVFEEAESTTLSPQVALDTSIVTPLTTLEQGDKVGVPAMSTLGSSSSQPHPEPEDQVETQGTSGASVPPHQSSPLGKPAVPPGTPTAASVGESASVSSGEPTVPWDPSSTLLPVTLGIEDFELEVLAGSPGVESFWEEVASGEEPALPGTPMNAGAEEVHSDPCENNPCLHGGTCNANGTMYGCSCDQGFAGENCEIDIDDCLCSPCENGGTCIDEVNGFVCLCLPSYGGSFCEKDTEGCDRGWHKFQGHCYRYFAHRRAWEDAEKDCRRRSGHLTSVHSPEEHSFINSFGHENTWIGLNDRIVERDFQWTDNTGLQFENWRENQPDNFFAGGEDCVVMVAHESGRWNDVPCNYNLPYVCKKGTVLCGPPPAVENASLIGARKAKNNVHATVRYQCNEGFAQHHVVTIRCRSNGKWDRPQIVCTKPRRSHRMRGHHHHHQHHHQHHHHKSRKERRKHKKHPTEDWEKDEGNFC
substance,measurement,setting,value
"Siglec-8 (Homo sapiens), Q9NYZ4",glycan array binding signal (z-score),[1],1.44
same,glycan array binding signal (z-score),[2],2.42
same,glycan array binding signal (z-score),[3],-0.065
same,glycan array binding signal (z-score),[4],-0.32
same,glycan array binding signal (z-score),[5],-0.565
same,glycan array binding signal (z-score),[6],-0.102
same,glycan array binding signal (z-score),[7],0.139
same,glycan array binding signal (z-score),[8]; mutation: R125K,-0.001
"Regenerating Gene IV (Homo sapiens), Q9BYZ8",glycan array binding signal (z-score),[9],2.53
"Neurocan (Homo sapiens), O14594",glycan array binding signal (z-score),[10],0.982
"CHI3L1 (Homo sapiens), P36222",glycan array binding signal (z-score),[11],0.653
same,glycan array binding signal (z-score),[12],5.09
same,glycan array binding signal (z-score),[13],-0.129
MpAFP RI GFP (Marinomonas primoryensis),glycan array binding signal (z-score),[14],-0.127
same,glycan array binding signal (z-score),[15],-0.303
same,glycan array binding signal (z-score),[12],-0.05
same,glycan array binding signal (z-score),[16],-0.295
same,glycan array binding signal (z-score),[17],1.06
"HARE (Homo sapiens), Q8WWQ8",glycan array binding signal (z-score),[8],2.62
"PILRb (Mus musculus), Q2YSF2",glycan array binding signal (z-score),[18],-0.281
same,glycan array binding signal (z-score),[19],2.44
same,glycan array binding signal (z-score),[20],-0.066

# — the supplement of paper PMC8728848
